# Laboratory results published in paper PMC8384837, “Expanding the binding specificity for RNA recognition by a PUF domain”.
# Numbering of substitutions follows the chain as printed.
# Columns and labels:
# Experiment in all cases: yeast three-hybrid, YBZ-1, SC-Leu-His + 0.5 mM 3-AT, 4 days
# Conditions in all cases: tags: N-Gal4 AD-HA kept; label: inside an RPR1-promoter hybrid RNA with tandem MS2 sites; ssRNA
# [1] = biological target: PUM1 PUF domain R2-DWC (Homo sapiens, UniProt Q14671 828-1176, N899D;Y900W;Q903C)
# Outline: (§1)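 A centromeric plasmid in strain YBZ-1 co-expressed Pumilio-1 PUF domain libraries, randomized at the three base-contacting residues of each repeat, with matching RNA elements; the strain carries a LexA–MS2 coat fusion and a HIS3 reporter. After four days on SC-Leu (input) or SC-Leu-His + 0.5 mM 3-AT (selection), the repeat regions were PCR-amplified and Illumina-sequenced. The interaction score is the log change in variant frequency from input to selection, using log2 and a pseudocount of 1 where absent.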
# [2] = biological target: PUM1 PUF domain R7-ARR (Homo sapiens, UniProt Q14671 828-1176, S1079A;N1080R;E1083R)
# Outline: as §1
# [3] = biological target: PUM1 PUF domain R5-HCR (Homo sapiens, UniProt Q14671 828-1176, C1007H;R1008C;Q1011R)
# Outline: as §1
# [4] = biological target: PUM1 PUF domain R5-RGK (Homo sapiens, UniProt Q14671 828-1176, C1007R;R1008G;Q1011K)
# Outline: as §1
# [5] = biological target: PUM1 PUF domain R4-SNI (Homo sapiens, UniProt Q14671 828-1176, N971S;H972N;Q975I)
# Outline: as §1
# [6] = biological target: PUM1 PUF domain R4-DHS (Homo sapiens, UniProt Q14671 828-1176, N971D;Q975S)
# Outline: as §1
# [7] = biological target: PUM1 PUF domain R7-EPG (Homo sapiens, UniProt Q14671 828-1176, S1079E;N1080P;E1083G)
# Outline: as §1
# [8] = biological target: PUM1 PUF domain R3-SAE (Homo sapiens, UniProt Q14671 828-1176, C935S;R936A;Q939E)
# Outline: as §1
# [9] = biological target: PUM1 PUF domain R3-RSG (Homo sapiens, UniProt Q14671 828-1176, C935R;R936S;Q939G)
# Outline: as §1
# [10] = biological target: PUM1 PUF domain R5-LFR (Homo sapiens, UniProt Q14671 828-1176, C1007L;R1008F;Q1011R)
# Outline: as §1
# [11] = biological target: T1, PUM1 PUF domain R6-CFK (Homo sapiens, UniProt Q14671 828-1176, N1043C;Y1044F;Q1047K)
# T1 sequence: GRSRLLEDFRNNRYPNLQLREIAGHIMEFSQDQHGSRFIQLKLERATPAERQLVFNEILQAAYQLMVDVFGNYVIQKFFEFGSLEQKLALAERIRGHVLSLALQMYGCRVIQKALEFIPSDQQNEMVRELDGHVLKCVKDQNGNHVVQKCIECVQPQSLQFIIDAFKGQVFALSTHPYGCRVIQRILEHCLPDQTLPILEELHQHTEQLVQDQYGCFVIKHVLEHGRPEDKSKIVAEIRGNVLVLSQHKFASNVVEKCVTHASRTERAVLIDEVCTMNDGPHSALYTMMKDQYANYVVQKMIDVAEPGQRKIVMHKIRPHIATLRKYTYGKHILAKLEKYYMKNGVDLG
# Outline: as §1
# [12] = biological target: PUM1 PUF domain R4-ALC (Homo sapiens, UniProt Q14671 828-1176, N971A;H972L;Q975C)
# Outline: as §1
# [13] = biological target: PUM1 PUF domain R4-SPY (Homo sapiens, UniProt Q14671 828-1176, N971S;H972P;Q975Y)
# Outline: as §1
# [14] = biological target: PUM1 PUF domain R5-QRD (Homo sapiens, UniProt Q14671 828-1176, C1007Q;Q1011D)
# Outline: as §1
# [15] = biological target: PUM1 PUF domain R8-RFY (Homo sapiens, UniProt Q14671 828-1176, N1122R;Y1123F;Q1126Y)
# Outline: as §1
# [16] = biological target: T2, PUM1 PUF domain R6-IFC (Homo sapiens, UniProt Q14671 828-1176, N1043I;Y1044F;Q1047C)
# T2 sequence: T1 sequence with C216I, K220C
# Outline: as §1
# [17] = biological target: PUM1 PUF domain R4-FNC (Homo sapiens, UniProt Q14671 828-1176, N971F;H972N;Q975C)
# Outline: as §1
# [18] = biological target: PUM1 PUF domain R4-PFL (Homo sapiens, UniProt Q14671 828-1176, N971P;H972F;Q975L)
# Outline: as §1
# [19] = biological target: PUM1 PUF domain R4-SHS (Homo sapiens, UniProt Q14671 828-1176, N971S;Q975S)
# Outline: as §1
# [20] = biological target: T3, PUM1 PUF domain R6-GWE (Homo sapiens, UniProt Q14671 828-1176, N1043G;Y1044W;Q1047E)
# T3 sequence: T1 sequence with C216G, F217W, K220E
# Outline: as §1
# PUM1 PUF domain R5-RGK, sequence (Q14671 828-1176 C1007R/R1008G/Q1011K): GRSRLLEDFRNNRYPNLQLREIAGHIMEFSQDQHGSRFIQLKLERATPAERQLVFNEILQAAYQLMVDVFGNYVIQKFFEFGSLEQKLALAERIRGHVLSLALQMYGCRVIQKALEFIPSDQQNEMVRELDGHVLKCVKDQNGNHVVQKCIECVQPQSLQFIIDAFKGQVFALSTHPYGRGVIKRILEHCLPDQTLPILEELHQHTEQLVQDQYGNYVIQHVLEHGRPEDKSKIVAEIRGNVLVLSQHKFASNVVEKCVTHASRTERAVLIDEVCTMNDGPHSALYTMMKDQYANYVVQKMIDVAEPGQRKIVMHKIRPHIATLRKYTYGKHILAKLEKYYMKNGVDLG
# PUM1 PUF domain R4-DHS, sequence (Q14671 828-1176 N971D/Q975S): as the sequence (Q14671 828-1176 C1007R/R1008G/Q1011K) above, with N144D, Q148S, R180C, G181R, K184Q counted along it
sequence,measurement,setting,value
GGCUAGAACUAGUGGAUCCCCCGGCGCCCGGCGGCUCGAGCCCGGGUAAGUGUAAAAAGUCUGCAUGCCGCCGGGCGCCAUGCCUGCAGGUCGACUCUAGAAAACAUG,binding signal,[1],7.69 log2 enrichment (interaction score)
GGCUAGAACUAGUGGAUCCCCCGGCGCCCGGCGGCUCGAGCCCGGGUAAGUCUAAAUAGUCUGCAUGCCGCCGGGCGCCAUGCCUGCAGGUCGACUCUAGAAAACAUG,binding signal,[2],3.14 log2 enrichment (interaction score)
GGCUAGAACUAGUGGAUCCCCCGGCGCCCGGCGGCUCGAGCCCGGGUAAGUGUCAAUAGUCUGCAUGCCGCCGGGCGCCAUGCCUGCAGGUCGACUCUAGAAAACAUG,binding signal,[3],2.3 log2 enrichment (interaction score)
same,binding signal,[4],2.71 log2 enrichment (interaction score)
GGCUAGAACUAGUGGAUCCCCCGGCGCCCGGCGGCUCGAGCCCGGGUAAGUGUUAAUAGUCUGCAUGCCGCCGGGCGCCAUGCCUGCAGGUCGACUCUAGAAAACAUG,binding signal,[3],2.43 log2 enrichment (interaction score)
same,binding signal,[4],3.44 log2 enrichment (interaction score)
GGCUAGAACUAGUGGAUCCCCCGGCGCCCGGCGGCUCGAGCCCGGGUAAGUGUACAUAGUCUGCAUGCCGCCGGGCGCCAUGCCUGCAGGUCGACUCUAGAAAACAUG,binding signal,[5],2.5 log2 enrichment (interaction score)
same,binding signal,[6],3.02 log2 enrichment (interaction score)
GGCUAGAACUAGUGGAUCCCCCGGCGCCCGGCGGCUCGAGCCCGGGUAAGUUUAAAUAGUCUGCAUGCCGCCGGGCGCCAUGCCUGCAGGUCGACUCUAGAAAACAUG,binding signal,[2],3.69 log2 enrichment (interaction score)
same,binding signal,[7],3.69 log2 enrichment (interaction score)
GGCUAGAACUAGUGGAUCCCCCGGCGCCCGGCGGCUCGAGCCCGGGUAAGUGUAAGUAGUCUGCAUGCCGCCGGGCGCCAUGCCUGCAGGUCGACUCUAGAAAACAUG,binding signal,[8],4.99 log2 enrichment (interaction score)
same,binding signal,[9],1.02 log2 enrichment (interaction score)
GGCUAGAACUAGUGGAUCCCCCGGCGCCCGGCGGCUCGAGCCCGGGUAAGUGUAAAUAGUCUGCAUGCCGCCGGGCGCCAUGCCUGCAGGUCGACUCUAGAAAACAUG,binding signal,[10],2.2 log2 enrichment (interaction score)
same,binding signal,[6],4.49 log2 enrichment (interaction score)
same,binding signal,[11],3.27 log2 enrichment (interaction score)
same,binding signal,[12],3.15 log2 enrichment (interaction score)
same,binding signal,[13],3.88 log2 enrichment (interaction score)
GGCUAGAACUAGUGGAUCCCCCGGCGCCCGGCGGCUCGAGCCCGGGUAAGUGUAAUUAGUCUGCAUGCCGCCGGGCGCCAUGCCUGCAGGUCGACUCUAGAAAACAUG,binding signal,[9],3.59 log2 enrichment (interaction score)
GGCUAGAACUAGUGGAUCCCCCGGCGCCCGGCGGCUCGAGCCCGGGUAAGUGUGAAUAGUCUGCAUGCCGCCGGGCGCCAUGCCUGCAGGUCGACUCUAGAAAACAUG,binding signal,[14],5.16 log2 enrichment (interaction score)
same,binding signal,[4],1.16 log2 enrichment (interaction score)
GGCUAGAACUAGUGGAUCCCCCGGCGCCCGGCGGCUCGAGCCCGGGUAAGCGUAAAUAGUCUGCAUGCCGCCGGGCGCCAUGCCUGCAGGUCGACUCUAGAAAACAUG,binding signal,[15],5.49 log2 enrichment (interaction score)
GGCUAGAACUAGUGGAUCCCCCGGCGCCCGGCGGCUCGAGCCCGGGUAAGUGAAAAUAGUCUGCAUGCCGCCGGGCGCCAUGCCUGCAGGUCGACUCUAGAAAACAUG,binding signal,[16],5.44 log2 enrichment (interaction score)
GGCUAGAACUAGUGGAUCCCCCGGCGCCCGGCGGCUCGAGCCCGGGUAAGUGUAUAUAGUCUGCAUGCCGCCGGGCGCCAUGCCUGCAGGUCGACUCUAGAAAACAUG,binding signal,[17],3.02 log2 enrichment (interaction score)
same,binding signal,[18],4.21 log2 enrichment (interaction score)
same,binding signal,[19],6.15 log2 enrichment (interaction score)
same,binding signal,[5],3.45 log2 enrichment (interaction score)
same,binding signal,[6],5.89 log2 enrichment (interaction score)
same,binding signal,[13],1.88 log2 enrichment (interaction score)
GGCUAGAACUAGUGGAUCCCCCGGCGCCCGGCGGCUCGAGCCCGGGUAAGUGGAAAUAGUCUGCAUGCCGCCGGGCGCCAUGCCUGCAGGUCGACUCUAGAAAACAUG,binding signal,[20],5.02 log2 enrichment (interaction score)
